We go through 30 molecules from PubChem BioAssay (NCATS).

A short description of assay [1]: qHTS to identify inhibitors of the type 1 interferon - major histocompatibility complex class I in skeletal muscle: primary screen against the NCATS LOPAC collection (AID 1347405).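 Also: lytic HiBiT luminescence reporting HLA-B protein level.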 Also: potency is read from the fitted curve at half-maximal effect. In short, it runs like this: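 Cells: C25cl48 human myoblasts, HiBiT-tagged HLA-B*08:01, stimulated with IFN-beta 4.0 ng/ml. Compounds are titrated 1:4.3 over 7 points from 46 uM final and incubated 24 hrs; endogenous MHC class I is quantified by HiBiT lytic luminescence.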
For orientation: qHTS replaces the single test concentration by a dilution series.

Assay [2] can be described thus: qHTS for inhibitors of adenylyl cyclases using a fission yeast platform: a pilot screen against the NCATS LOPAC library (AID 1347410).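 Also: plate controls were DMSO vehicle for no effect and DPI positive control for full effect.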 In short, it runs like this: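 GFP from fbp1-GFP reporter, read by Acumen laser cytometry, indicates AC inhibition in fission yeast expressing AC9, GNAS and PDE4D2. Cells grown 18 h in the dark at 30C with compounds, final up to 57 uM.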

Assay [3] in a line: Validation qHTS assay for inhibitors of Activation Induced Cytidine Deaminase (AID): UDG Counterscreen signal (AID 1347427). Also: 0% is about no effect. In short, it runs like this: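 Counterscreen read of UDG activity (2 U/mL, 4/3x) in the FRET deamination format with AID (1 uM, 4/3x), DJC20/DJC23 substrates (250 nM, 4x), 4 h at room temperature. NaOH stop, fluorescence at 560 ex/665 em.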
The target in assay [4] is Single-stranded DNA cytosine deaminase (Homo sapiens) (UniProt Q9GZX7). In words: Validation qHTS assay for inhibitors of Activation Induced Cytidine Deaminase (AID): AID signal (AID 1347429). Also: % is scaled to controls: 0 for no effect and ±100 for the full control effect. An outline of the steps: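 In this coupled qHTS, AID deaminates a FRET-labelled ssDNA substrate in the presence of UDG over 4 hr at room temperature. Compounds span up to 114 uM final.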
Single-stranded DNA cytosine deaminase (Homo sapiens), sequence (Q9GZX7 whole entry, looked up): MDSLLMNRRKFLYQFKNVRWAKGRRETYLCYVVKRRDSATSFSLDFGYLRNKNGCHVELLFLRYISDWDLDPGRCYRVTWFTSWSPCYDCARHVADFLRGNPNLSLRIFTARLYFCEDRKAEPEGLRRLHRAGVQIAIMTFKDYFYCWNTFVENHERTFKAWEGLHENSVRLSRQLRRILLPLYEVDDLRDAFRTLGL

Assay [5] deals with Calcium and integrin-binding protein 1 (Homo sapiens) (UniProt Q99828). As to the kind of experiment: Validation qHTS for Identification of Calcium Integrin Binding protein 1 (CIB1) Competitor (AID 1508618). Also: % is scaled to controls: 0 for no effect and ±100 for the full control effect. An outline of the steps: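 In this qHTS validation, the LOPAC set (up to 114 uM) was tested for blocking CIB1 binding to a fluorescein-tagged alphaIIb peptide, with FP detection at 480/540 nm.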
Calcium and integrin-binding protein 1 (Homo sapiens), sequence (Q99828 whole entry, looked up): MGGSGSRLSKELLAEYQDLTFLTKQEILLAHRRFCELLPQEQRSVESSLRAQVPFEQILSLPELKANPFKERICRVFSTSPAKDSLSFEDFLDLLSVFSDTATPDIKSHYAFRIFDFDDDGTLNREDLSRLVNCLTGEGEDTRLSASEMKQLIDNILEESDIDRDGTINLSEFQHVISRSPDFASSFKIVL

Assay [6] in a line: Primary qHTS for small molecule stabilizers of the endoplasmic reticulum resident proteome: Secreted ER Calcium Modulated Protein (SERCaMP) assay (AID 1508630). Also: % is scaled to controls: 0 for no effect and ±100 for the full control effect. In short, it runs like this: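 GLuc-SERCaMP-expressing SH-SY5Y cells, pretreated 16 h with compound, are challenged with thapsigargin to empty ER calcium stores; after 4 h, coelenterazine is added directly to the medium and luminescence is imaged.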

The target in the next assay is Papain (Carica papaya) (UniProt P00784). As to the kind of experiment: Primary qHTS assay for inhibitors of the protease papain (AID 1645873).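 Also: papain turnover of Z-FR-AMC read as the AMC fluorescence gain over 10 min; series mostly up to about 50 µM; % is scaled to controls: 0 for no effect and ±100 for the full control effect.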
Papain (Carica papaya), sequence (P00784 whole entry, looked up, the tested form may be a part): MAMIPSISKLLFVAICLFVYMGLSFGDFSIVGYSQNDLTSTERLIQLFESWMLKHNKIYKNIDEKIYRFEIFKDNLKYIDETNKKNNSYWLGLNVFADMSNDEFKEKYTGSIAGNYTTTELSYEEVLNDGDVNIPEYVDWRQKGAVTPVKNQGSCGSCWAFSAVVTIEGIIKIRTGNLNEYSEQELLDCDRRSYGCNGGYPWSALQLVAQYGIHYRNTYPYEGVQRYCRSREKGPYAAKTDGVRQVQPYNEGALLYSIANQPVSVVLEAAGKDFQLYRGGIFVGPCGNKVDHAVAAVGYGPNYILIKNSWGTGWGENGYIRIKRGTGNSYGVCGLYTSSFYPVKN
Assay [7] is described as follows: Primary qHTS for inhibitors of nuclear receptor binding SET domain protein 2 (NSD2) in an isogenic RCH-ACV NSD2 p.E1099K mutant (9B) (AID 1645876). Also: potency is read from the fitted curve at half-maximal effect; nearly all actives have a fitted effect of over 70% in size.
The nature of assay [8]: Primary qHTS for inhibitors of La Crosse Virus (LACV) - induced cell death in SH-SY5Y cells (AID 1508616).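 Also: top concentration of the series differs between compounds; 0% = infected DMSO wells and 100% = uninfected DMSO wells; higher means more rescue of cells from virus-induced death.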 In short, it runs like this:
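Readout was luminescence from ATPLite 1step added after a 6-day LACV infection (0.01 MOI) of SH-SY5Y cells that had received pin-transferred compound 24 hr after seeding.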

The nature of assay [9]: Counterscreen qHTS for small molecule stabilizers of the endoplasmic reticulum resident proteome: GLuc-NoTag assay (AID 1508627).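 Also: SH-SY5Y cells given compound then 100 nM thapsigargin to empty ER calcium; series mostly up to about 76 µM; 0% = thapsigargin alone and -100% = DMSO vehicle control.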 In short, it runs like this: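 SH-SY5Y cells stably expressing constitutively secreted GLuc (no SERCaMP tag) were pre-incubated 5 h, treated with compound for 19 h, then 100 nM thapsigargin for 4 h at 37C; medium GLuc read by coelenterazine luminescence.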
A general note: Counterscreens check selectivity or assay interference.

Assay [10] in a line: Confirmatory qHTS for small molecule stabilizers of the endoplasmic reticulum resident proteome: Secreted ER Calcium Modulated Protein (SERCaMP) assay (AID 1508628).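 Also: SH-SY5Y cells given compound 16 h then thapsigargin 100 nM for 4 h; series mostly up to about 76 µM; % is scaled to controls: 0 for no effect and ±100 for the full control effect; nearly all actives have a fitted effect of over 40% in size.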 An outline of the steps:
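We seeded SH-SY5Y-GLuc-SERCaMP cells, added compounds (three concentrations in the primary run, eleven up to 76.6 uM in confirmation), incubated 16 h, depleted ER calcium with thapsigargin, and read luciferase 4 h later.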

Assay [11] in a line: Cell Viability qHTS for small molecule stabilizers of the endoplasmic reticulum resident proteome (AID 1508629). Conditions: cell viability counter-screen, 100 nM thapsigargin for final 4 h.

SMILES strings stand for the structures. Values without a mark were called inactive. Records with an inconclusive call do not appear. Active and inactive are the calls of the source. Calls follow the shape of the dose curve; as a rule, active = well fitted curve in the direction sought with a large enough effect; inconclusive = small, poorly fitted or top-dose-only effect, or another doubt; inactive = no such curve, though single readings can be large; an effect the other way counts as inactive or inconclusive.

`NCC(O)C1CCCCCCC1` (stereo not drawn): the Potency entry (in [1]; in [3]; in [4]; in assay [5]; in [6]; with Papain (Carica papaya)) was “inactive” each time. Further, the molecule was called inactive in [2].
For the molecule `CCOC(=O)C12CC1/C(=N/O)c1ccccc1O2` (stereo not drawn), the Potency entry (in assay [1]; in [3]; in assay [4]; with Papain (Carica papaya)) was “inactive” in each case. For the same molecule, the result in assay [2] was inactive.
On to `CCCOC(=O)c1c(-c2ccccc2)nc(CC)c(C(=O)SCC)c1CCC`, for which the Potency result (in [1]; in assay [3]; in [4]; in assay [5]; with Papain (Carica papaya)) was “inactive” throughout. For the same molecule, the call in assay [2] was inactive.
`C[C@](Cc1ccc(O)c(O)c1)(NN)C(=O)O`: the Potency result (in [1]; in assay [3]; in assay [4]; in assay [5]; in the assay with Papain (Carica papaya)) was “inactive” throughout. The outcome in assay [2] was inactive.
In the case of `O=[N+]([O-])c1cccc2cn[nH]c12`, the Potency result (in assay [1]; in assay [3]; in assay [4]; in assay [5]; in assay [6]; in the assay with Papain (Carica papaya)) was “inactive” in each case. For the same molecule, in assay [2], the molecule was called inactive.
For `O=C1Cc2c([nH]c3ccc(Br)cc23)-c2ccccc2N1`, the Potency in assay [1] is 12.6 µM (active); in [7], 6.51 µM (active). Besides, the molecule was called inactive in [2]. The Potency entry (in assay [3]; in assay [4]; in assay [6]; with Papain (Carica papaya)) was “inactive” throughout.
For `COCc1nc2c([nH]1)c(=O)n(C)c(=O)n2CC(C)C`, the Potency result (in assay [1]; in assay [3]; in [4]; in [5]; in assay [6]; in the assay with Papain (Carica papaya)) was “inactive” throughout. In assay [2], the molecule was classed as inactive.
Regarding `COc1ccc(NC(=O)c2ccc(-c3ccc(-c4noc(C)n4)cc3C)cc2)cc1N1CCN(C)CC1`, the Potency in assay [1] is 25.1 µM (active). In assay [2], the call was inactive. Besides, the Potency result (in [3]; in [4]; in assay [6]; in the assay with Papain (Carica papaya)) was “inactive” each time.
Consider `CCCn1c(=O)c2[nH]c(C3CCCC3)nc2n(CCC)c1=O`, for which the Potency result (in assay [1]; in assay [3]; in [4]; in assay [5]; with Papain (Carica papaya)) was “inactive” in each case. Further, in [2], the molecule was called inactive.
In the case of `O=C(O)[C@H]1NCCC[C@H]1C(=O)O`, the Potency entry (in assay [1]; in [3]; in [4]; in [6]; in the assay with Papain (Carica papaya)) was “inactive” in each case. For the same molecule, the outcome in [2] was inactive.
As for `Cn1c(=O)c2[nH]c(C3CCCC3)nc2n(C)c1=O`, the Potency result in assay [1], in [3], in assay [4], in assay [5] and in assay [6] was “inactive” each time. For the same molecule, the call in assay [2] was inactive.
As for `Nc1ncnc2c1ncn2C1CCCC1`, the Potency result (in assay [1]; in assay [3]; in [4]; in assay [5]; in [6]; with Papain (Carica papaya)) was “inactive” throughout. For the same molecule, the result in assay [2] was inactive.
For `CN1CCN(c2nc3cc(C(F)(F)F)ccc3n3cccc23)CC1`, the Potency result (in assay [1]; in [3]; in assay [4]; with Papain (Carica papaya)) was “inactive” throughout. The molecule was classed as inactive in assay [2].
For the molecule `COc1cc(C(O)CO)ccc1O` (stereo not drawn), the Potency result (in [1]; in [3]; in assay [4]; in assay [5]; with Papain (Carica papaya)) was “inactive” throughout. For the same molecule, the molecule was classed as inactive in assay [2].
With `COc1cc(C(O)C(=O)O)ccc1O` (stereo not drawn), the Potency result (in assay [1]; in [3]; in [4]; in [5]; in assay [6]; with Papain (Carica papaya)) was “inactive” each time. For the same molecule, the outcome in assay [2] was inactive.
Turning to `Cn1ccnc1`, the Potency entry (in assay [1]; in assay [3]; in assay [4]; in [5]; in assay [6]; with Papain (Carica papaya)) was “inactive” each time. Further, the molecule was called inactive in assay [2].
Regarding `CCN(CC)CCOC(=O)c1cc(Cl)c(N)cc1OC`, the Potency result (in assay [1]; in assay [3]; in [4]; in assay [5]; in assay [6]; with Papain (Carica papaya)) was “inactive” throughout. The molecule was classed as inactive in [2].
Regarding `[N-]=[N+]=Nc1ccc(C(=O)CSC[C@H](NC(=O)CC[C@H](N)C(=O)O)C(=O)NCC(=O)O)cc1`, the Potency result in [1], in assay [3], in assay [8], in assay [5] and in assay [6] was “inactive” throughout. Also, the outcome in [2] was inactive.
Consider `N#Cc1cc2nc(O)c(O)nc2cc1[N+](=O)[O-]`, for which the Potency result in assay [1], in [3], in [4] and in [6] was “inactive” throughout. Besides, the outcome in [2] was inactive.
As for `NCCCNCCCCNCCCN`, the Potency entry (in assay [1]; in assay [3]; in assay [4]; in assay [5]; in assay [6]; with Papain (Carica papaya)) was “inactive” throughout. Further, the result in assay [2] was inactive.
Regarding `CN1C2CCC1CC(OC(c1ccccc1)c1ccccc1)C2` (stereo not drawn), the Potency result (in assay [1]; in [3]; in [4]; in [5]; in assay [9]; with Papain (Carica papaya)) was “inactive” throughout. For the same molecule, the call in assay [2] was inactive.
Take `CC(=O)N[C@@H](Cc1c[nH]c2ccccc12)C(=O)OCc1cc(C(F)(F)F)cc(C(F)(F)F)c1`: the Potency entry (in assay [1]; in [3]; in assay [4]; in assay [6]; in the assay with Papain (Carica papaya)) was “inactive” each time. Moreover, the molecule was called inactive in [2].
For `O=C(O)C1CN(CCCP(=O)(O)O)CCN1` (stereo not drawn), the Potency result (in [1]; in assay [3]; in [4]; in [5]; in [6]; in the assay with Papain (Carica papaya)) was “inactive” throughout. Further, in assay [2], the result was inactive.
For the molecule `CC1C(=O)N(C)C(=O)c2nc[nH]c21` (stereo not drawn), the Potency entry (in [1]; in [3]; in assay [4]; in assay [5]; with Papain (Carica papaya)) was “inactive” in each case. Moreover, the outcome in assay [2] was inactive.
Take `CN1CCc2cc(Cl)c(O)cc2[C@@H](c2ccccc2)C1`: the Potency entry in [1], in assay [3], in assay [4], in assay [5] and in assay [10] was “inactive” throughout. Besides, in assay [2], the molecule was classed as inactive.
With `CN1CCCC1CCOC(C)(c1ccccc1)c1ccc(Cl)cc1` (stereo not drawn), the Potency entry (in [1]; in [3]; in [4]; in [5]; with Papain (Carica papaya)) was “inactive” throughout. Moreover, the outcome in assay [2] was inactive. For the same molecule, the max response in assay [11] was 8.32%.
With `C[C@H]1CC2C3CCC4=CC(=O)C=C[C@]4(C)[C@@]3(Cl)[C@@H](O)C[C@]2(C)[C@@]1(O)C(=O)CO` (stereo partly drawn), the Potency entry (in assay [1]; in assay [3]; in [4]; in assay [5]; in [6]; with Papain (Carica papaya)) was “inactive” each time. Also, the outcome in assay [2] was inactive.
Regarding `CN(C)CCCc1cc(C(=O)Nc2ccc(-c3ccncc3)cc2)ccc1O`, the Potency result (in assay [1]; in assay [3]; in assay [8]; in assay [5]; in assay [6]; in the assay with Papain (Carica papaya)) was “inactive” each time. The outcome in assay [2] was inactive.
As to `NC(=O)CNCCC(c1ccccc1)c1ccccc1`, the Potency entry (in assay [1]; in assay [3]; in [4]; in [5]; in assay [6]; with Papain (Carica papaya)) was “inactive” each time. In addition, in assay [2], the outcome was inactive.
For the molecule `CNCCc1cnc(CCC(c2ccccc2)c2ccccc2)[nH]1`, the Potency entry (in assay [1]; in assay [3]; in [4]; in assay [5]; in assay [6]; in the assay with Papain (Carica papaya)) was “inactive” each time. The outcome in [2] was inactive.
